Screens as filed in PubChem.
DT40 TDP1 CPT – growth inhibition of DT40 Tdp1-/-;hTDP1 cells with camptothecin (screen for TDP1 inhibitors); chicken DT40 Tdp1-/-;hTDP1 cells + 20 nM CPT, ATP luminescence, 48 h; Potency, µM (series often up to 46.2 µM), most hits filed as inhibitors; 420,000 compounds, 12% hits; AID 686979; further: nearly all actives have a fitted effect of over 55% in size
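Cell growth measured by CellTiter-Glo luminescence after a minimum 48 h, 37 C compound exposure with 20 nM CPT in Tdp1-knockout DT40 cells stably expressing hTDP1, seeded 400/well; qHTS titration format.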
HT1080 IDH1KD tx – kills HT-1080 cells with IDH1 knockdown | 360,000 compounds, 2% hits | Potency, µM (series often up to 46.1 µM), actives largely listed as cytotoxic | HT-1080 IDH1 knockdown viability, ATP luminescence, 48 h | AID 686971
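Cytotoxicity counter-line: IDH1KD HT-1080, 48 h, CellTiter-Glo. Curves classed by r2, magnitude and activity.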
HT1080NT lethal – kills 2HG-producing HT-1080-NT fibrosarcoma cells; Potency, µM (highest dose often 46.1 µM), actives largely listed as cytotoxic; 360,000 compounds, 1.6% hits; HT-1080-NT fibrosarcoma viability, CellTiter-Glo ATP luminescence, 48 h; AID 686970;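 further: NT is the 2HG producing partner of a matched IDH1 knockdown line; nearly all actives have a fitted effect of over 55% in size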
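Compounds were tested in concentration-response format on HT-1080-NT cells for 48 hours at 37 degrees C. Cell viability came from CellTiter-Glo luminescence; curves were classified by r2, response magnitude and activity.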
KB-V1 cytotox – kills drug-selected multidrug resistant KB-V1 cells. KB-V1 MDR cells viability, CellTiter-Glo, 72 h. Potency, µM (titrated, usually from 46.1 µM), hits mostly cytotoxic. 400,000 compounds, 3.4% hits. AID 1347076; further: nearly all actives have a fitted effect of over 60% in size
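In this primary screen, KB-V1 cells overexpressing P-gp are incubated with library compounds (lowest to highest concentration) for 72 h at 37 degrees C before a luminescent ATP viability read.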
KB-3-1 tox – kills parental KB-3-1 adenocarcinoma cells. KB-3-1 viability, CellTiter-Glo ATP luminescence, 72 h. Potency, µM (doses to about 46.1 µM), most hits filed as cytotoxic. 400,000 compounds, 1.4% hits. AID 1347075; further: nearly all actives have a fitted effect of over 60% in size
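KB-3-1 parental drug-naive adenocarcinoma cells in DMEM/10% FBS, incubated 72 h at 37 C with pin-transferred compounds across a concentration series. Viability by CellTiter-Glo luminescence; concentration-response curves fitted after normalization.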
TDP1 cell noCPT – qHTS for Inhibitors of human tyrosyl-DNA phosphodiesterase 1 (TDP1): qHTS in cells in absence of CPT; Potency, µM (doses to about 46.2 µM), hits mostly inhibitors; 420,000 compounds, 15% hits; DT40 Tdp1-/- hTDP1 cells, no CPT, ATP luminescence, 48 h; further: nearly all actives have a fitted effect of over 55% in size
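No-CPT arm: Tdp1-/-;hTDP1 DT40 cells (400/well) plus compounds, incubated ≥48 hr at 37 °C. Readout CellTiter-Glo luminescence.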
Large screens that a line does not name were inactive. Rows were chosen to be rich in hits. Some 19% of all compounds tested hit in one or more screens of this group. The call rests on the fitted dose curve; in most records, active means well fitted curve in the direction sought with a large enough effect; inconclusive means small, poorly fitted or top-dose-only effect, or another doubt; inactive means no such curve, though single readings can be large; an effect the other way counts as inactive or inconclusive.

COc1cccc(N2CCN(C(=O)CN(C)S(=O)(=O)c3ccc4c(c3)CCC(=O)N4)CC2)c1	DT40 TDP1 CPT 29.1µM, TDP1 cell noCPT 18.4µM
COC(=O)[C@@H]1C[C@]2(OC(=O)c3ccccc3)C=CC(=O)C[C@@H]2N1C(=O)OCc1ccccc1	DT40 TDP1 CPT 6.51µM, HT1080 IDH1KD tx inconclusive, HT1080NT lethal inconclusive, KB-3-1 tox inconclusive, TDP1 cell noCPT 7.31µM
Cc1nc2ccc(NS(=O)(=O)c3c(F)cccc3F)cc2s1	DT40 TDP1 CPT 16µM, HT1080NT lethal inconclusive, TDP1 cell noCPT 16µM
O=C(Oc1ccc(C(=S)N2CCOCC2)cc1)c1ccccc1F	none
Cc1ccc(O)c(C2=NNC(c3ccc(Cl)cc3)C2)c1 (configuration not stated)	DT40 TDP1 CPT inconclusive, TDP1 cell noCPT inconclusive
COc1ccc(-n2nnnc2C(CCSC)N2CCN(C/C=C/c3ccccc3)CC2)cc1 (configuration not stated)	DT40 TDP1 CPT inconclusive, HT1080 IDH1KD tx inconclusive, HT1080NT lethal inconclusive, KB-V1 cytotox inconclusive, TDP1 cell noCPT inconclusive
Cc1cc(C(=O)NCC2CCC3(CCN(Cc4ccc(F)cc4)CC3)O2)n(C)n1 (configuration not stated)	TDP1 cell noCPT inconclusive (no result: HT1080 IDH1KD tx, HT1080NT lethal, KB-V1 cytotox, KB-3-1 tox)
COc1ccc(S(=O)(=O)Nc2ccccc2OC)cc1C	KB-V1 cytotox inconclusive
Cc1ccc(-n2c(=O)c3ccc(C(=O)NCc4ccco4)cc3n(CC(=O)Nc3ccc(C)c(F)c3)c2=O)cc1	DT40 TDP1 CPT inconclusive (no result: HT1080 IDH1KD tx, HT1080NT lethal)
COc1ccccc1N1CCN(C(=O)CCNS(=O)(=O)c2ccc(Br)s2)CC1	DT40 TDP1 CPT 23µM, KB-V1 cytotox inconclusive, TDP1 cell noCPT 18µM
N#CC1=C(N)C(C#N)(C#N)[C@H](c2c(F)cccc2F)[C@H]2CC3(CC=C12)OCCO3	DT40 TDP1 CPT inconclusive, HT1080 IDH1KD tx 10µM, HT1080NT lethal inconclusive, KB-V1 cytotox inconclusive, KB-3-1 tox 6.5µM, TDP1 cell noCPT 16µM
O=C1CC(N(O)c2ccccc2)C(=O)N1c1ccc(Cl)c(Cl)c1 (configuration not stated)	DT40 TDP1 CPT inconclusive, TDP1 cell noCPT inconclusive
Cc1ccc2[nH]c3c(=O)n(CC(=O)N4CCN(c5ccccc5F)CC4)ncc3c2c1	none (no result: HT1080 IDH1KD tx, HT1080NT lethal)
CCCCNC(=O)CSc1nc2ccc(N3CCOCC3)cc2c(=O)n1CCc1ccccc1	DT40 TDP1 CPT inconclusive, KB-V1 cytotox 0.58µM, TDP1 cell noCPT inconclusive
CCCCN(Cc1ccccc1)S(=O)(=O)c1cc(Br)cc2c1N(C(=O)C1CC1)CC2	DT40 TDP1 CPT 9.2µM, TDP1 cell noCPT 9.2µM (no result: HT1080 IDH1KD tx, HT1080NT lethal)
O=C(NCCCN1CCOCC1)c1ccc2c(c1)N(Cc1c(F)cccc1Cl)C(=O)c1ccccc1S2	DT40 TDP1 CPT inconclusive, TDP1 cell noCPT inconclusive
C[C@H]1CN([C@@H](C)CO)C(=O)CCCn2nncc2CO[C@H]1CN(C)S(=O)(=O)c1ccc2ccccc2c1	DT40 TDP1 CPT inconclusive, TDP1 cell noCPT 23µM
COc1ccccc1N(C)S(=O)(=O)c1ccc(C(=O)OCC(=O)N(C(C)C)C(C)C)cc1	none
COc1ccccc1N1CCN(CC(O)COCc2cccs2)CC1 (configuration not stated)	none
COc1ccc(NC(=O)CN2CCC(C(=O)c3ccc(F)cc3)CC2)c(OC)c1	DT40 TDP1 CPT inconclusive, TDP1 cell noCPT 21µM
COc1ccc(-n2ccc(-c3nn(-c4cccc(C(F)(F)F)c4)ccc3=O)n2)cc1	DT40 TDP1 CPT inconclusive, KB-3-1 tox inconclusive, TDP1 cell noCPT 18.4µM
CC1(C)CCCC(C)(C)N1CC(O)COCCOc1ccc(Br)cc1 (configuration not stated)	DT40 TDP1 CPT inconclusive, KB-V1 cytotox inconclusive, TDP1 cell noCPT 16µM
CCOC(=O)c1c(CN2CCCCC2)n(C)c2cc(Br)c(OC)cc12	DT40 TDP1 CPT inconclusive, TDP1 cell noCPT 11µM
CCCCNC(=O)c1nn2c(C(F)(F)F)cc(-c3ccccc3)nc2c1Br	DT40 TDP1 CPT inconclusive, TDP1 cell noCPT 21µM
Cc1ccc(OCc2cc(C(=O)N3CCN(C4CCCC4)CC3)no2)cc1C	KB-V1 cytotox inconclusive
